These results are taken from PubChem BioAssay (NCATS).

Results filed as inconclusive are left out. Active and inactive are the calls of the source. The call rests on the fitted dose curve; in most records, active means well fitted cell-killing curve with a large enough effect; inconclusive means small, poorly fitted or top-dose-only effect, or effect the other way; inactive means no such curve, though single readings can be large or run the other way. Starred links: 1 amine or outer side, 2 acyl side, 3 side chain; linkers in the order of their positions; H or OH if unused. Positions of bridges follow the written chain, without caps; N, C: chain ends. Non-standard residues stand in square brackets, D forms with d. Residues, ends and D or L forms follow the SMILES beside them. Chains are numbered I, II in the order given. Actinocin(9to1) = Cc1c2oc3c(C)ccc(C(=O)[*:1])c3nc-2c(C(=O)[*:2])c(N)c1=O; NMeV = CN[CH](C(=O)O)C(C)C; Sar = CNCC(=O)O
Potency means the concentration at half of the fitted maximal effect.

A short description of the experiment: Quantitative High-Throughput drug screen in 47 multiple myeloma cell lines against the NCATS MIPE library collection: XG1_PLB cell viability assay (AID 1919866). Further: nearly all actives have a fitted effect of over 35% in size. The note with it: CellTiter-Glo ATP, 48 h; series mostly up to 45.8 µM. From the text: PI: Beverly A. Mock Ph.D.
Laboratory of Cancer Biology and Genetics,
Center for Cancer Research, National Cancer Institute,
National Institute of Health, Bethesda, Maryland
Drug resistance and disease progression are common in multiple myeloma (MM) patients, underscoring the need for new therapeutic combinations. […] We hypothesized that effective combinations would reduce MYC expression and enhance p16 activity. […] These preclinical data identify potentially useful drug combinations for evaluation in drug-resistant MM and reveal potential mechanisms of combined drug sensitivity.
Described herein is the primary MIPE qHTS used to cherrypick compounds. Validated compounds were then further tested for potential synergistic activiy.
[1] Peat TJ, Gaikwad SM, Dubois W, Gyabaah-Kessie N, Zhang S, Gorjifard S, Phyo Z, Andres M, Hughitt VK, Simpson RM, Miller MA, Girvin AT, Taylor A, Williams D, D'Antonio N, Zhang Y, Rajagopalan A, Flietner E, Wilson K, Zhang X, Shinn P, Klumpp-Thomas C, McKnight C, Itkin Z, Chen L, Kazandijian D, Zhang J, Michalowski AM, Simmons JK, Keats J, Thomas CJ, Mock BA. Drug combinations identified by high-throughput screening promote cell cycle transition and upregulate Smad pathways in myeloma. Cancer Lett. 2023 Aug 1;568:216284. doi: 10.1016/j.canlet.2023.216284. Epub 2023 Jun 24. PMID: 37356470; PMCID: PMC10408729.
SEQUENCE No. (e.g., 1, 2, 3, etc.); […] (e.g., Cells, Incubation, Reagent, etc.); VALUE and DESCRIPTION.
1; Cells; 5 uL; white, solid bottom 1536-well Greiner assay plate.
2; Compounds; 23 nL; Kalypsis pin tool (Wako USA) equipped with a 1536-well pin head to transfer to the assay plates.
3; Incubation; 48 hours; 37C incubation.
4; Reagent;5uL; CellTiter Glo (Promega).
5; Detector; 425V; Luminescence; Viewlux PerkinElmer.
NOTES (numbers refer to Sequence numbers above)
1. The cell-based screening methods employed in this study were like those previously published. Briefly, the corresponding myeloma cell lines were screened in 1,536-well plates with 500 cells, 5-uL per well for inhibition of cell viability (assessed by measuring ATP levels with CellTiterGlo).
2. NCATS MIPE 4.0 library of approved and investigational drugs were added using the Kalypsis pin tool. Wells treated with DMSO only for 100% viability and media only for 0% viability were used as controls.
3. The assay plates were covered and incubated for 48 hours in a 37C, 5% CO2 incubator with controlled humidity.
4. After 48 hours, CellTilter-GloTM luminescent substrate mix (Promega) reagent was added to the assay plate and plates we incubated for 5 min at room temperature.
5. Signal was measured as median relative luminescence units on a ViewLux (PerkinElmer) multiplate reader.
[1] Heske CM, Davis MI, Baumgart JT, Wilson K, Gormally MV, Chen L, Zhang X, Ceribelli M, Duveau DY, Guha R, Ferrer M, Arnaldez FI, Ji J, Tran HL, Zhang Y, Mendoza A, Helman LJ, Thomas CJ. Matrix Screen Identifies Synergistic Combination of PARP Inhibitors and Nicotinamide Phosphoribosyltransferase (NAMPT) Inhibitors in Ewing Sarcoma. Clin Cancer Res. 2017 Dec 1;23(23):7301-7311. doi: 10.1158/1078-0432.CCR-17-1121. Epub 2017 Sep 12. PMID: 28899971; PMCID: PMC6636827.
On the technique in general: ATP-based viability assays read luminescence as a measure of living cells.
Regarding `Nc1nc(=O)n([C@H]2CSC(CO)O2)cc1F` (stereo not given in full), the Potency result is “inactive”.
As to `N#CC(=C(N)Sc1ccc(N)cc1)c1ccccc1C(F)(F)F`, the Potency was 2.96 µM (active).
Then `Cc1cncc2cccc(S(=O)(=O)N3CCCN(C(=O)CN)C[C@@H]3C)c12`, with 20.9 µM (active); and `CN(C)CCN1C(=O)c2cccc3cc(N)cc(c23)C1=O`, with 16.6 µM (active).
Then `C#C[C@]1(O)CC[C@@H]2[C@@H]3CCc4cc(O)ccc4[C@H]3CC[C@@]21C`, with 3.32 µM (active).
Then `FC(F)c1nc2ccccc2n1-c1nc(N2CCOCC2)nc(N2CCOCC2)n1`, with 0.209 µM (active); and `COc1cc(C[C@@H](CO)[C@H](CO)Cc2ccc(O)c(OC)c2)ccc1O`, with 0.418 µM (active).
In the case of `CCCNC(=O)[C@H]1O[C@H]1C(=O)N[C@H](C(=O)N1CCC[C@@H]1C(=O)OC)C(C)CC` (stereo not given in full), the Potency is 14.8 µM (active).
Consider `COc1cc(C(C)C)c(Oc2cnc(NC(CO)CO)nc2N)cc1I`, for which the Potency result is “inactive”.
Turning to `COc1cccc2c1C(=O)c1c(O)c3c(c(O)c1C2=O)C[C@@](O)(C(C)=O)C[C@H]3O[C@H]1C[C@H](N)[C@H](O)[C@H](C)O1`, the Potency was 0.105 µM (active).
With `N#Cc1c(NC(=O)c2cccc3ccccc23)sc2c1CCCC2`, the Potency was 0.0833 µM (active).
Under `CCN1CCN(C(=O)N[C@H](C(=O)N[C@@H]2C(=O)N3C(C(=O)O)=C(CSc4nnnn4C)CS[C@@H]23)c2ccc(O)cc2)C(=O)C1=O` stands “inactive”; under `CON=C(C(=O)N[C@@H]1C(=O)N2C(C(=O)O)=C(CSC(=O)c3ccco3)CS[C@H]12)c1csc(N)n1`, “inactive”; under `OC[C@H]1OC(O)C[C@@H](O)[C@H]1O` (stereo not given in full), “inactive”.
Then `COc1cc(CCc2cc(NC(=O)c3ccc(N4C[C@@H](C)N[C@@H](C)C4)cc3)n[nH]2)cc(OC)c1`, with 14.8 µM (active).
Then `COc1ccc(Nc2nccc(NCCO)n2)cc1`, with “inactive”.
Regarding `COc1cc([C@@H]2c3cc4c(cc3[C@@H](O[C@@H]3O[C@@H]5CO[C@@H](c6cccs6)O[C@@H]5[C@H](O)[C@@H]3O)[C@H]3COC(=O)[C@H]23)OCO4)cc(OC)c1O`, the Potency is 0.526 µM (active).
`Cc1cc(-c2nnc3n2CCCCC3)c(C)n1-c1ccccc1`: the Potency result was “inactive”.
Turning to `Cc1c2oc3c(C)ccc(C(=O)NC4C(=O)NC(C(C)C)C(=O)N5CCCC5C(=O)N(C)CC(=O)N(C)C(C(C)C)C(=O)OC4C)c3nc-2c(C(=O)NC2C(=O)NC(C(C)C)C(=O)N3CCCC3C(=O)N(C)CC(=O)N(C)C(C(C)C)C(=O)OC2C)c(N)c1=O` (stereo not given) (I: TVP[Sar][NMeV] / II: TVP[Sar][NMeV]; ester I:1-I:C, II:1-II:C; linker I:N-II:N via Actinocin(9to1); configuration not given here), the Potency result was “inactive”.
Then `CCOC(=O)N1CCN([N+]([O-])=NOc2ccc([N+](=O)[O-])cc2C#N)CC1`, with 0.372 µM (active); and `C=CCNc1c(O)cc2c(O)c1C[C@@H](C)C[C@H](OC)[C@@H](O)[C@@H](C)C=C(C)[C@H](OC(N)=O)[C@@H](OC)C=CC=C(C)C(=O)N2`, with 0.418 µM (active).
Then `CC(Oc1ccc(O)cc1)(P(=O)(O)O)P(=O)(O)O`, with “inactive”; and `O=[N+]([O-])c1cn2c(n1)OC[C@@H](OCc1ccc(OC(F)(F)F)cc1)C2`, with “inactive”; and `c1ccc(CNc2nc(NCc3ccccc3)c3ccccc3n2)cc1`, with 7.43 µM (active).
Then `c1ccc2c(Oc3nc(Nc4ccc(N5CCOCC5)cc4)c4ncn(C5CCCCC5)c4n3)cccc2c1`, with 18.7 µM (active).
As for `C[C@H](O)[C@@H]1C(=O)N2C(C(=O)O)=C(S[C@@H]3CN[C@H](CNS(N)(=O)=O)C3)[C@@H](C)[C@@H]12`, the Potency entry is “inactive”.
Under `CCc1ccc(C(=O)Nc2cc(CN3CCN(C)CC3)cc(C(F)(F)F)c2)cc1C#Cc1cnc2ccnn2c1` stands 4.69 µM (active); under `CC(C)C[C@H](NC(=O)CNC(=O)c1cc(Cl)ccc1Cl)B1OC(=O)CC(CC(=O)O)(C(=O)O)O1` (stereo not given in full), 0.0418 µM (active).
Under `COC1=C2C[C@@H](C)C[C@H](OC)[C@@H](O)[C@@H](C)C=C(C)[C@H](OC(N)=O)[C@@H](OC)C=CC=C(C)C(=O)NC(=CC1=O)C2=O` stands 0.209 µM (active); under `CC1(C)CC(O)CC(C)(C)N1[O]`, “inactive”; under `N#CNC(=NCCCCCCOc1ccc(Cl)cc1)Nc1ccncc1`, “inactive”.
Then `C[C@H](NC(=O)[C@@H](O)c1cc(F)cc(F)c1)C(=O)N[C@@H]1C(=O)N(C)c2ccccc2-c2ccccc21`, with 16.6 µM (active); and `O=C(C=CC#Cc1cccc(NS(=O)(=O)c2ccccc2)c1)NO`, with 1.87 µM (active).
Regarding `O=C1NC(=O)C(=Cc2ccc3nccc(-c4ccncc4)c3c2)S1`, the Potency was 0.0332 µM (active).
Then `CCOC(=O)[C@@H](N)Cc1ccc(-c2cc(O[C@H](c3ccc(Cl)cc3-n3ccc(C)n3)C(F)(F)F)nc(N)n2)cc1`, with 23.5 µM (active); and `COc1cc(C(=O)NC2CCN(C)CC2)ccc1Nc1ncc2c(n1)N(C1CCCC1)CCC(=O)N2C(C)C`, with 20.9 µM (active).
On to `O=c1ccn([C@@H]2O[C@H](CO)[C@H](O)[C@@H]2F)c(=O)[nH]1`, for which the Potency is 5.9 µM (active).
Under `OCC(O)C(O)C(O)CO` (stereo not given) stands “inactive”; under `CC(Cc1ccc(O)c(O)c1)(NN)C(=O)O` (stereo not given), “inactive”; under `CCN(CC)CCNC(=O)c1c(C)[nH]c(C=C2C(=O)Nc3ccc(F)cc32)c1C`, 3.03 µM (active).
